# Test results taken from article PMC7862700, “An all-to-all approach to the identification of sequence-specific readers for epigenetic DNA modifications on cytosine”.
# How the values were obtained:
# Assay in all cases: DAPPL (digital affinity profiling via proximity ligation, sequencing); 10 mM Tris-HCl pH 7.5, 50 mM NaCl, 1 mM DTT, 4% glycerol, room temperature, 30 min; GST-TFs on glutathione beads, 16-mer random dsDNA library, 0.1% formaldehyde crosslink after washing; high values mean tight binding
# Settings in all cases: protein: recombinant; tags: N-terminal GST; dsDNA, one strand shown
# ERF = target: T1, ERF (Homo sapiens, UniProt P50548 1-548)
# T1 sequence: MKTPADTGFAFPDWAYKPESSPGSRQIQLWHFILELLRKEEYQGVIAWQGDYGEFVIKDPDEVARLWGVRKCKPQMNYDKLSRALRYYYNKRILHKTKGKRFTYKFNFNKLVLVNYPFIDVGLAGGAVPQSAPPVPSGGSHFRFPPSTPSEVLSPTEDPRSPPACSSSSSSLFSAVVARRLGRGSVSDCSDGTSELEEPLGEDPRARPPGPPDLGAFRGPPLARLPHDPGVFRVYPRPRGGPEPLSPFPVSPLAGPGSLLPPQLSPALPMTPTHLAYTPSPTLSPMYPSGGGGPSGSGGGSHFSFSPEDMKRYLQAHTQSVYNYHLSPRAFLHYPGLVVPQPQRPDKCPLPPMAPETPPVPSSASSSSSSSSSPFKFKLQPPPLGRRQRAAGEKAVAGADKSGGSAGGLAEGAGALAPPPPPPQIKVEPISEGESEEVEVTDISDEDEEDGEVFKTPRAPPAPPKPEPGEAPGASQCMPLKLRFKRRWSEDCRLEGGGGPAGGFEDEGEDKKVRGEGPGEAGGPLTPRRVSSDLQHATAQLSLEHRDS
# In short: (§1)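 Human transcription factors fused to GST were expressed in yeast, captured on glutathione beads, given DNA barcodes and pooled with a GST-only negative control. Pools were incubated with 200 nmole of a 16-mer random double-stranded DNA library in Tris/NaCl/DTT/glycerol buffer at room temperature for 30 min. They were then washed, crosslinked with 0.1% formaldehyde, proximity-ligated (BsaI/T4 ligase, 1 h, 37 °C), PCR-amplified and sequenced on an Illumina NextSeq500. Binding signal is each 6-mer's read frequency for a factor divided by its frequency for the GST control.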
# ETV3L = target: T2, ETV3L (Homo sapiens, UniProt Q6ZN32 1-361)
# T2 sequence: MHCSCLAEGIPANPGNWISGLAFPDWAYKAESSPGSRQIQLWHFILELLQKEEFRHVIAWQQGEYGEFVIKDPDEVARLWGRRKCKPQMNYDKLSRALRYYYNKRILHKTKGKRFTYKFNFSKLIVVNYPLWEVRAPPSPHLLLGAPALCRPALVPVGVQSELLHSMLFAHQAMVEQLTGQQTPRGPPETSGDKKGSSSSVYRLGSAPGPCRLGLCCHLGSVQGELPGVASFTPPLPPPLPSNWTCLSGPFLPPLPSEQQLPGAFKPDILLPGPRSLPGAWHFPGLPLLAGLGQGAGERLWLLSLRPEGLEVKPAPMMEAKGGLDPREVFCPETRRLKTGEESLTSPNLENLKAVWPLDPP
# In short: as §1
# ETS2 = target: T3, ETS2 (Homo sapiens, UniProt P15036 1-469)
# T3 sequence: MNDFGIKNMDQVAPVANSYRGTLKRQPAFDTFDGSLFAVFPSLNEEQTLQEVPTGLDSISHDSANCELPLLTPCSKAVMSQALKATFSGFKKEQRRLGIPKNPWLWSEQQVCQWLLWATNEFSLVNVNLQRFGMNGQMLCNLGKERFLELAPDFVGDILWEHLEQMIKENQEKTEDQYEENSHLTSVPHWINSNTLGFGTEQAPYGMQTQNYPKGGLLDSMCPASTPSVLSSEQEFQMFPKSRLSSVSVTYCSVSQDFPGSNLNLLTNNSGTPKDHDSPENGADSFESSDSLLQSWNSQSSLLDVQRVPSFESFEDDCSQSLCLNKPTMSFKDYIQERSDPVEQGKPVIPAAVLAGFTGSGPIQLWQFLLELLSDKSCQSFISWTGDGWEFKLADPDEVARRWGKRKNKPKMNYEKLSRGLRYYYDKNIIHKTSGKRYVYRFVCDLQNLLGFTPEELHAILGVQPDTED
# In short: as §1
# SPDEF = target: T4, SPDEF (Homo sapiens, UniProt O95238 1-335)
# T4 sequence: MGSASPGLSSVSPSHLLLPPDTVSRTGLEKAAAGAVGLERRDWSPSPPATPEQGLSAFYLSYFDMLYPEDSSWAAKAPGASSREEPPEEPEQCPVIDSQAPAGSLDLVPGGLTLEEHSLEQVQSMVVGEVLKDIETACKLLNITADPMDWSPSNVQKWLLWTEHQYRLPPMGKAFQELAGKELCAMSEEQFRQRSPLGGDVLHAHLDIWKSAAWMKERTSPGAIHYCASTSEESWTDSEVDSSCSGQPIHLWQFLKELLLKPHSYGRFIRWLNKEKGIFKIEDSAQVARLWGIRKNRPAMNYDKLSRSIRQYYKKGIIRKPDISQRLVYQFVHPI
# In short: as §1
# ETV7 = target: T5, ETV7 (Homo sapiens, UniProt Q9Y603 1-341)
# T5 sequence: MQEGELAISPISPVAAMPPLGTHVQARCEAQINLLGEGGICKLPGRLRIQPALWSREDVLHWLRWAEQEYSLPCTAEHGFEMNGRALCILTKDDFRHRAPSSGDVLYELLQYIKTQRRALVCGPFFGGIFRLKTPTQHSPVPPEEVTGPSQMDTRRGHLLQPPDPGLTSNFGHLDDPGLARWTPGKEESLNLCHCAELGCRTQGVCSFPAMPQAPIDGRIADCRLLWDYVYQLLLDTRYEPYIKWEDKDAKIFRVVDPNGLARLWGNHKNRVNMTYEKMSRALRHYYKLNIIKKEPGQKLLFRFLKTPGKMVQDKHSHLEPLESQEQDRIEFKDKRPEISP
# In short: as §1
# ELF5 = target: T6, ELF5 (Homo sapiens, UniProt Q9UKW6-2 1-255)
# T6 sequence: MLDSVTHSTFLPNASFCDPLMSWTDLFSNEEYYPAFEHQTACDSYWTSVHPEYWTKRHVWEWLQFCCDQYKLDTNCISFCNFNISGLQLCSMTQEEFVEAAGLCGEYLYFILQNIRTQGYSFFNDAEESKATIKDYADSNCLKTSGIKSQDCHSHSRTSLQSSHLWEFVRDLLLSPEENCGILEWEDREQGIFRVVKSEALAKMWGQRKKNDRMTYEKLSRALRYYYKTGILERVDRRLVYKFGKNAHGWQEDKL
# In short: as §1
# ETV3 = target: T7, ETV3 (Homo sapiens, UniProt P41162-2 1-143)
# T7 sequence: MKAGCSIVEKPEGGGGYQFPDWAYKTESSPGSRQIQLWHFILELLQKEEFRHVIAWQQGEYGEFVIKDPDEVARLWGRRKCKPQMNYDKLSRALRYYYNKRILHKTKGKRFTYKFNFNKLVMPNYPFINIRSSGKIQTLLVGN
# In short: as §1
# ETV6 = ETV6 (Homo sapiens, UniProt P41212 1-452)
# ETV6, sequence (P41212 whole entry): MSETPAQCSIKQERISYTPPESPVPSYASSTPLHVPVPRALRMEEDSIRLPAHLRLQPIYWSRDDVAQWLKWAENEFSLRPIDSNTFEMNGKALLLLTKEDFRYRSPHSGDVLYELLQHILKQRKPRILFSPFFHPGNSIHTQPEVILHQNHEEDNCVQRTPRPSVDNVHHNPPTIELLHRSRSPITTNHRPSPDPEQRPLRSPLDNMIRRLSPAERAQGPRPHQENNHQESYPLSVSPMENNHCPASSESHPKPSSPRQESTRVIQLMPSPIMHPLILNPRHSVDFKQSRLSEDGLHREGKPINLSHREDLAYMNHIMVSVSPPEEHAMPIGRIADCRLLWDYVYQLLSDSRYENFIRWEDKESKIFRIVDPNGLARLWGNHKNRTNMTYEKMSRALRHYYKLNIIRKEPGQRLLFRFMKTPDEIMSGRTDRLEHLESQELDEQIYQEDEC
# In short: as §1
Sequence,binding signal (ERF),binding signal (ETV3L),binding signal (ETS2),binding signal (SPDEF),binding signal (ETV7),binding signal (ELF5),binding signal (ETV3),binding signal (ETV6)
CACGAA,"1.18 fold enrichment (6-mer frequency, TF over GST control)","1.01 fold enrichment (6-mer frequency, TF over GST control)","1.12 fold enrichment (6-mer frequency, TF over GST control)","1.08 fold enrichment (6-mer frequency, TF over GST control)","1.16 fold enrichment (6-mer frequency, TF over GST control)","1.02 fold enrichment (6-mer frequency, TF over GST control)","1.05 fold enrichment (6-mer frequency, TF over GST control)","1.07 fold enrichment (6-mer frequency, TF over GST control)"
ACAGGA,"1.03 fold enrichment (6-mer frequency, TF over GST control)","1.11 fold enrichment (6-mer frequency, TF over GST control)","1.16 fold enrichment (6-mer frequency, TF over GST control)","1.37 fold enrichment (6-mer frequency, TF over GST control)","1.11 fold enrichment (6-mer frequency, TF over GST control)","1.28 fold enrichment (6-mer frequency, TF over GST control)","1.15 fold enrichment (6-mer frequency, TF over GST control)","1.19 fold enrichment (6-mer frequency, TF over GST control)"
CAAATG,"1.25 fold enrichment (6-mer frequency, TF over GST control)","1.11 fold enrichment (6-mer frequency, TF over GST control)","1.15 fold enrichment (6-mer frequency, TF over GST control)","1.19 fold enrichment (6-mer frequency, TF over GST control)","1.2 fold enrichment (6-mer frequency, TF over GST control)","1.1 fold enrichment (6-mer frequency, TF over GST control)","1.13 fold enrichment (6-mer frequency, TF over GST control)","1.18 fold enrichment (6-mer frequency, TF over GST control)"
CGGATA,"1.17 fold enrichment (6-mer frequency, TF over GST control)","1.13 fold enrichment (6-mer frequency, TF over GST control)","1.3 fold enrichment (6-mer frequency, TF over GST control)","1.93 fold enrichment (6-mer frequency, TF over GST control)","1.09 fold enrichment (6-mer frequency, TF over GST control)","1.37 fold enrichment (6-mer frequency, TF over GST control)","1.33 fold enrichment (6-mer frequency, TF over GST control)","1.21 fold enrichment (6-mer frequency, TF over GST control)"
GATGCA,"1.2 fold enrichment (6-mer frequency, TF over GST control)","1.14 fold enrichment (6-mer frequency, TF over GST control)","1.16 fold enrichment (6-mer frequency, TF over GST control)","1.47 fold enrichment (6-mer frequency, TF over GST control)","1.04 fold enrichment (6-mer frequency, TF over GST control)","1.1 fold enrichment (6-mer frequency, TF over GST control)","1.16 fold enrichment (6-mer frequency, TF over GST control)","1.02 fold enrichment (6-mer frequency, TF over GST control)"
CGTTAC,"1.16 fold enrichment (6-mer frequency, TF over GST control)","1.18 fold enrichment (6-mer frequency, TF over GST control)","1.23 fold enrichment (6-mer frequency, TF over GST control)","1.1 fold enrichment (6-mer frequency, TF over GST control)","1.11 fold enrichment (6-mer frequency, TF over GST control)","1.15 fold enrichment (6-mer frequency, TF over GST control)","1.14 fold enrichment (6-mer frequency, TF over GST control)","1.12 fold enrichment (6-mer frequency, TF over GST control)"
ATTGCT,"1.15 fold enrichment (6-mer frequency, TF over GST control)","1.25 fold enrichment (6-mer frequency, TF over GST control)","1.23 fold enrichment (6-mer frequency, TF over GST control)","1.17 fold enrichment (6-mer frequency, TF over GST control)","1.43 fold enrichment (6-mer frequency, TF over GST control)","1.18 fold enrichment (6-mer frequency, TF over GST control)","1.11 fold enrichment (6-mer frequency, TF over GST control)","1.15 fold enrichment (6-mer frequency, TF over GST control)"
CGGAAG,"2.46 fold enrichment (6-mer frequency, TF over GST control)","2.71 fold enrichment (6-mer frequency, TF over GST control)","3.01 fold enrichment (6-mer frequency, TF over GST control)","3.02 fold enrichment (6-mer frequency, TF over GST control)","2.8 fold enrichment (6-mer frequency, TF over GST control)","3.37 fold enrichment (6-mer frequency, TF over GST control)","3.28 fold enrichment (6-mer frequency, TF over GST control)","3.4 fold enrichment (6-mer frequency, TF over GST control)"
